± gives the standard deviation of the averaged measurements. Whole data set: some 25,000 sequences, median “ln(normalized median fluorescence intensity)” near 10, cut for the highest 2% near 12. Only a selection was taken, and the highest values are over-represented in it overall.
Each sequence was assayed on PfAP2-G AP2 domain (GST-tagged) (assay: gcPBM binding intensity (ln(normalized median fluorescence intensity)); higher = stronger DNA binding).
Summary of the method: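 Plasmodium falciparum DNA-binding domains carrying a GST tag were expressed in E. coli and applied for 1 h, at about 25 μg on average, to an Agilent 4 × 180k array. The array held primer-extended double-stranded 36-bp intergenic genomic probes together with negative controls, and binding took place in 1× PBS with 1% milk, 0.2 mg/ml BSA, 0.5% salmon testes DNA and 0.03% Triton X-100. An Alexa488 anti-GST antibody detected bound protein, and the array was scanned at 488 nm. Binding intensity is taken as the highest Masliner-normalised natural-log median intensity across replicate spots of either probe orientation.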

| Sequence | gcPBM binding intensity (ln) |
| --- | --- |
| TCCCACTGTTATATTGAAAAAAAAAAAAAAAAAAAA [TGCATGCA_negctrl_site288] | 9.82 ± 0.5 |
| ATATTATATTGGATGTTGCACTTAACAAAAGGATAT [GTGCAC_site9478] | 10.2 ± 0.23 |
| CAACACTTATTGAAACGTACGCATATAGTTTCTTTT [XGTACX_site8960] | 11 ± 0.55 |
| TTTAAAGTAATAAAGTGTACAAAAATAAATTCAGCT [XGTACX_site8651] | 11.2 ± 0.67 |
| CAACATTTGATAAACACACAGAAGTATAAATATATA [CACACA_site2365] | 10.24 ± 0.035 |
| TTTTTTTCTTTTTGAGGTACGCATTATTTTATTTGT [XGTACX_site6996] | 11.3 ± 0.79 |
| ATTTTTTTATTTTTGTGTACTTATAAGAATATTAAT [XGTACX_site4850] | 11.7 ± 1.1 |
| TTTTTATTTTTTAGTAGTACACACTTTTTGAACCTT [XGTACX_site1091] | 11.6 ± 0.97 |
| TTGTAATTATTAAACACACACAAAATATATATAATA [CACACA_site2523] | 10.3 ± 0.18 |
| ATATAAACACTGAATGCATGCACATATATATATATA [TGCATGCA_site940] | 10.2 ± 0.26 |
| ATGTTCTTATTATTGGTGCAAGAATACACAAGAAAA | 10.4 ± 0.45 |
| ATATGTATTAAGTGTACACATATAATGGGTTTGTTA [CACACA_site5682] | 11.7 ± 0.95 |
| TGGAAATTCTCAGGAGTGCATATTTGCAGTTTACGT [GTGCAC_site9768] | 10.3 ± 0.25 |
| AAATAAAGAAATATATGTACATATATATATATATAT [XGTACX_site5131] | 11.3 ± 0.43 |
| TGTGTATAAAAAAAGTGTACACAAAGTAAGACTTTA [XGTACX_site3759] | 11.7 ± 0.86 |
| ATATATATATATATATGTACATATATTTTTATTTAT [XGTACX_site3508] | 11.2 ± 0.76 |
| ATGTTCTTTAAAACCACACACCCCCCAACCCCCCTC [CACACA_site2373] | 11.7 ± 1 |
| TATATAAATAAATGTGTACACACATTAAAATCAAAC [CACACA_site8733] | 11.6 ± 1.1 |
| CTATACATATTATATAGTACTTTATTATTATGACTA [XGTACX_site1382] | 10.8 ± 0.45 |
| ATAAATAAATAAAAGCGTACATATATATAAAATATA [XGTACX_site8107] | 11.6 ± 0.88 |
| TTTTAAATTTAGTGTAGTACACTTTTTTCAAATATA [XGTACX_site4659] | 11.7 ± 1.2 |
| TTACATGTACAAAAGTTGCACTTCATACACTTTTAT | 11.1 ± 0.61 |
| AATAAATTTAGACACACACACACATATAAATAAATA [CACACA_site6531] | 10.1 ± 0.13 |

| Sequence | gcPBM binding intensity (ln) |
| --- | --- |
| AAAAAATATACATATTGTACATTTTTTATTAACACA [XGTACX_site6415] | 10.8 ± 0.49 |
| AAAAAATATAAAACGAGTACATATATAATAAGCAAA [XGTACX_site1360] | 11.4 ± 0.82 |
| ATTATATTTTTAAGTACACACATATAAATAAATATA [CACACA_site7682] | 11.4 ± 1 |
| TTAAGAATATCTTAGAGTACATTTTATCATCTTAAA [XGTACX_site8298] | 11 ± 0.68 |
| TTATTAAATTTTTTTTGTACTTATATATATATATAT [XGTACX_site2443] | 11.2 ± 0.79 |
| AACAATTATTGTAATGCATGCACTGAATATAGAAAG [TGCATGCA_site889] | 10.2 ± 0.18 |
| AAAAAAAAAAAAAAAAGTACACATAATTGTATATGT [XGTACX_site6339] | 11.7 ± 0.75 |
| ACATAAATAATAAAAACACACATATGTACAGATATA [CACACA_site5112] | 11.1 ± 0.59 |
| ATGCGTTTAGCAAAAAGTACATATATATATAATATT [XGTACX_site1928] | 11.2 ± 0.73 |
| AATAAAAATAGGAAATGTACACATATATATATATAT [XGTACX_site1853] | 11.2 ± 0.59 |
| TATACACATATATACACACACATATATAAATAAATA [CACACA_site7579] | 10 ± 0.23 |
| TCATAGTATAAACACACACACACACCCATATATATA [CACACA_site8512] | 10.2 ± 0.3 |
| AGGAGGTCAGTTCACAGTACCCAGAAACTCTACGAG [XGTACX_site2006] | 11.1 ± 0.73 |
| AGAAAATATACAAAACGTACTTATATATTATATCTA [XGTACX_site3104] | 10.9 ± 0.69 |
| ATATAGAACACCTGTGCATGCAAGTGCTAAAAAATT [TGCATGCA_site213] | 10.2 ± 0.2 |
| TTGTACTACAATCCTTTATTTATTTAAACCTGTATG [CACACA_negctrl_site428] | 11.6 ± 1.1 |
| GTTTTCTAGTGGGGGTGTACATATTTATATTTAATA [XGTACX_site8378] | 11.7 ± 0.86 |
| ATTTTGATAACCGTACGTACATATATATATATATAT [XGTACX_site6605] | 11.8 ± 0.85 |
| AAAAAAAAAAGAAAGAGTACTTTTTCAATACATATA [XGTACX_site2468] | 11.1 ± 0.7 |
| ATGGTAGTGATTAAAAGTACACGTAATTGTAAAAAT [XGTACX_site387] | 11.7 ± 0.79 |
| ATATGATCATTTTATCATTTTGCTTTTTCTTTTTTT [CACACA_negctrl_site1325] | 9.4 ± 0.42 |
| TTATTTTTTTATTCATGTACACAAGAACATTTCATT [XGTACX_site5744] | 11.3 ± 0.67 |
